Bioassay records from PubChem BioAssay.
In the library only some 22% were active in any assay of this set; here they are far more common.
LmPK inhibitor = inhibitors of Leishmania mexicana pyruvate kinase | purified LmPK, Kinase-Glo ATP luminescence, 1 h | AID 1721 | Potency, µM (titrated, usually from 57.5 µM), most hits filed as inhibitors | Q27686 | actives 0.37% (n = 290,000)
Target sequence (Q27686 whole entry, looked up): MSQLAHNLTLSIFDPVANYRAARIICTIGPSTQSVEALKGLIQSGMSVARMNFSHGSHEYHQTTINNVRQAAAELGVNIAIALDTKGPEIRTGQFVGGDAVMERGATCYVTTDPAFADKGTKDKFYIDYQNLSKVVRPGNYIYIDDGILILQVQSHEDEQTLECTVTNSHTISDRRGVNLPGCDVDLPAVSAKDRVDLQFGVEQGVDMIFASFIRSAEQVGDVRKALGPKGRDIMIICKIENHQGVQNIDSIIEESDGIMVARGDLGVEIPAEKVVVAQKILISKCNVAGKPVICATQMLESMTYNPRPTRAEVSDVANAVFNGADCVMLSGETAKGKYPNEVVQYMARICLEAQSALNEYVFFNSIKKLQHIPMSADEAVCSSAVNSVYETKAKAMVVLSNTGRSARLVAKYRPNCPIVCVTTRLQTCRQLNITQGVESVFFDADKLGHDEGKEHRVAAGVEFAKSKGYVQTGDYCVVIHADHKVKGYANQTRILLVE
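qHTS format; LmPK 0.1 nM; substrates PEP 0.5 mM and ADP 0.1 mM. One-hour room-temperature incubation, then coupled luciferase luminescence; 0.5 nM enzyme wells mark activation.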
Pf growth 48h = P. falciparum growth inhibition at 48 hours (one generation); AID 504832; actives 5.9% (n = 310,000); Potency, µM (series often up to 28.7 µM), most hits filed as inhibitors; P. falciparum luciferase growth in erythrocytes, 48 h
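Erythrocytes infected with P. falciparum carrying an integrated firefly luciferase reporter (2% hematocrit, 0.1% parasitemia final) were exposed to compounds in RPMI 1640 with 0.5% Albumax at 37 C, 5% CO2. Growth inhibition was scored as reduced luminescence.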
Shiga toxin inh = inhibitors of Shiga toxin in Vero cells | Vero cells, Shiga toxin protein synthesis inhibition reporter | inhibition, % at 38.7 µM | actives 9.2% (n = 290,000); in the data active = inhibition mostly above about 28%, no sharp cut-off; inactive = mostly below about 43%
Pf growth 96h = P. falciparum growth inhibition at 96 hour, primary screen for plastid delayed-death inhibitors. AID 504834. Potency, µM (highest dose often 28.7 µM), most hits filed as inhibitors. actives 6.9% (n = 320,000). P. falciparum luciferase reporter growth, 96 h
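Readout is luminescence from an integrated firefly luciferase in P. falciparum. Red cells, 2% hematocrit and 0.05% parasitemia final, were cultured with compound through two parasite generations (96 hours) at 37 C, 5% CO2.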
Cycloheximide cs = counter-screen for Shiga toxin inhibitors: cycloheximide protein synthesis inhibition | cell reporter, cycloheximide protein synthesis inhibition counterscreen | max response, % | actives 12% (n = 300,000); in the data active = max response mostly above about 13%, no sharp cut-off; inactive = mostly below about 14%; also: read at 38.3 µM for the half of the compounds with a filed dose
Numbers stand for hits; i = inactive; ? = inconclusive; nt = no result shown; [ ] = another dose, or the depositor's remark. Unless noted, calls follow the shape of the dose curve; as a rule, active = well fitted inhibition curve with a large enough effect; inconclusive = small, poorly fitted or top-dose-only effect, or another doubt; inactive = no such curve, though single readings can be large or run the other way.

SMILES | LmPK inhibitor | Pf growth 48h | Shiga toxin inh | Pf growth 96h | Cycloheximide cs
Cc1cc(C(=O)Nc2nc3c(C)cccc3s2)c(C)o1 | i | i | i | i | 19
COc1cccc(CNC(=O)CN2C(=O)CSc3ccc(S(=O)(=O)N4CCCCC4)cc32)c1 | i | ? | i | ? | i
Cc1ccc(N2C(=O)/C(=C/c3cccnc3)SC2=S)cc1 | i | i | i | i | i
Cc1ccc2c(c1)sc1nc(=O)ccn12 | i | i | i | ? | i
Nc1nonc1-n1nnc(C(=O)N/N=C/c2ccc3c(c2)OCO3)c1CSc1ccccc1 | i | i | i | i | i
CCOc1cc(O)c(-c2[nH]ncc2-c2nc(C)cs2)cc1CC | i | 15µM | i | ? | i
COc1cccc2c1OC[C@@H](CO)[C@H]2N(C)C(=O)Nc1ccc(Cl)cc1Cl | i | i | i | i | i
Cc1ccc(NC(=O)COc2cccc(Oc3ccccc3)c2)cc1S(=O)(=O)N1CCOCC1 | nt | 10.4µM | nt | ? | nt
Cc1cccc(/C=N/N2CCN(c3ccccc3)CC2)c1 | i | i | 72.6 | i | 41.9
O=C(COc1ccc(Br)cc1Cl)Nn1cnnc1 | i | i | i | i | i
O=[N+]([O-])c1cc2c(c(CSc3nnnn3-c3ccc(O)cc3)c1)OCOC2 | i | i | i | i | i
O=C(CSc1nnc(-c2ccccc2F)n1C1CC1)NCc1ccco1 | nt | i | nt | i | nt
Cc1cccn2c(=O)c3cc(C(=O)NC4CCCC4)sc3nc12 | i | ? | i | ? | 19
Cc1ccc(C)c(N2CCN(C(=O)CCC(=O)N3CCOc4ccc(Cl)cc43)CC2)c1 | i | ? | i | 4.1µM | i
CS(=O)(=O)c1sc(C#N)c2c1C(=O)CC(c1ccccc1)C2 (stereo not given) | i | 12µM | i | ? | i
Cn1c(N2CCN(C(c3ccccc3)c3ccccc3)CC2)nc2c1c(=O)[nH]c(=O)n2C | i | ? | i | ? | i
COc1cc(/C=C\C(=O)NCc2ccc3c(c2)cc(C)n3C)cc(OC)c1OC | i | 11.7µM | i | 7.38µM | i
Cc1cc(N/C=C2\CCCCC2=O)no1 | i | i | i | i | 16
COc1ccc(-c2cc(C(=O)O)c3c(C)nn(-c4ccccn4)c3n2)cc1 | i | i | i | i | i
COc1ccc(-c2c[n+](CC(=O)N3c4ccccc4Sc4ccccc43)c3n2CCC3)cc1 | i | 2.6µM | i | 1.7µM | i
Cc1ccc(Cc2nnc3n(-c4cccc(C)c4)nc(C(=O)c4ccccc4)n3c2=O)cc1 | i | 5.22µM | i | 3.7µM | i
CC1CCCN(CCCCOc2cccc(Br)c2)C1 (stereo not given) | i | ? | i | ? | i
CC(=O)Nc1nc(-c2ccc([N+](=O)[O-])cc2)cs1 | i | i | i | i | i
O=S(=O)(c1ccccc1)c1nc(Nc2cccc(O)c2)sc1Cl | i | i | i | i | i
O=C(c1cc2ccccc2o1)N(Cc1nnc(-c2ccccc2Cl)o1)C1CC1 | nt | i | nt | i | nt
SMILES | LmPK inhibitor | Pf growth 48h | Shiga toxin inh | Pf growth 96h | Cycloheximide cs
NS(=O)(=O)c1ccc(CCNC(=O)COC(=O)/C=C/c2ccccc2Cl)cc1 | i[11.5 µM] | i | i | i | i
O=C(COC(=O)C1CCN(S(=O)(=O)c2ccccc2C(F)(F)F)CC1)NCc1ccc(F)cc1 | i | i | i | ? | i
O=C(CCc1ccccc1)NCc1ccc(F)cc1 | i | i | i | i | i
COc1ccc(Cc2nc(-c3ccc(Cl)cc3)no2)cc1 | i | i | 49.2 | i | 21.2
Cc1ccc(-n2nc(-c3ccccc3)cc2Nc2ccccc2N)cc1 | i | ? | i | i | i
CC(C)COc1ccc(-c2nnn(CC(=O)N3CCCC3)n2)cc1 | i | ? | 58 | i | 23
CCOC(=O)c1ccc(N/C=C/C(=O)C(C)(C)C)cc1 | i | i | 90.1 | i | 50.5
CCN1C(=O)/C(=C\N(C(C)=O)c2ccccc2)OC1=S | i | i | 31 | 12µM | 32
COC(=O)c1sccc1NC(=O)c1cc2c(s1)CCCC2 | i | i | i | nt | 13
C#CCOCCOCCOCCNc1nc(N2CCN(C(=O)[C@H]([C@@H](C)CC)n3cc([C@@H](N)Cc4ccc(O)cc4)nn3)CC2)nc(N2CCN(C(=O)[C@H](Cc3cc4ccccc4[nH]3)n3cc([C@@H](N)C(C)CC)nn3)CC2)n1 (stereo not given in full) | i | ? | i | 12µM | i
O=C(NC1C2CCCC1CN(C1CC1)C2)c1ccc(Cl)cc1 (stereo not given) | i | ? | i | ? | i
CCCCCn1c(SCC(=O)OCC)nc2cc(C(=O)NCc3ccco3)ccc2c1=O | i | ? | i | i | i
O=C(NCCCn1ccnc1)c1nc(Cn2cc(Br)cn2)no1 | i | i | i | ? | i
COc1ccccc1-c1ccc(SCC(=O)NCCc2ccccc2)nn1 | i | i | i | ? | i
O=C(N/N=C/C1CC2CCC1C2)c1c[nH]c2ccccc12 (stereo not given) | i | i | i | i | 23
O=C(C1CCCC1)N1CCN=C1SCc1cccc([N+](=O)[O-])c1 | i[11.5 µM] | ? | i | ? | i
COCCNCC(=O)Nc1ccc(OC(F)(F)F)cc1 | i | i | i | i | i
COc1cccc(NC(=O)N2CCc3ccccc3C2)c1 | i | i | 91.3 | i | 70.5
O=C(/C=C/c1cccs1)Nc1cccc(NC(=O)/C=C/c2cccs2)n1 | i | i | 90 | i | 40
COc1ccc(CCN2C(=O)CSC2=Nc2ccc(C(C)C)cc2)cc1OC | i | 10µM | i | ? | i
CC(C)(C)CC(C)(C)c1ccc(OCCO)cc1 | nt | i | nt | ? | nt
CCc1ccccc1NC(=O)CCc1c(C)nn(-c2ccc(N3CCOCC3)nn2)c1C | i | i | i | i | i
COCCn1c(SCC(=O)N2CC(C)OC(C)C2)nc2c([nH]c3ccccc32)c1=O (stereo not given) | i | ? | i | ? | i
CCCCCCCCCC[n+]1cccc([C@@H]2CCCN2C)c1 | nt | nt | i | nt | i
CCc1ccc(OCCCC(=O)Nc2ccc(S(N)(=O)=O)cc2)cc1 | i | i | i | i | i
SMILES | LmPK inhibitor | Pf growth 48h | Shiga toxin inh | Pf growth 96h | Cycloheximide cs
CC(=O)c1c(C)[nH]c(C(=O)OCC(=O)Nc2nnc(-c3ccccc3)o2)c1C | nt | i | nt | i | nt
CCCC(=O)O[C@]1(C(=O)CO)CCC2[C@@H]3CCC4=CC(=O)CC[C@]4(C)C3C(O)C[C@]21C (stereo not given in full) | nt | i | nt | ? | nt
COc1cc(C#N)c(N=C(SCC#N)N2CCOCC2)cc1OC | i | i | i | i | i
CSc1ncccc1C(=O)Nc1nccs1 | i | i | i | i | i
CCN(CC)S(=O)(=O)c1ccc(OC)c(NC(=O)COc2ccc3c(C)cc(=O)oc3c2)c1 | i | ? | i | 2.6µM | i
CC(C)(C)C(=O)OCc1cn(-c2ccc(Cl)cc2)nn1 | i | i | i | i | 24
